Compound activity as filed in PubChem.
Compounds with a hit are over-represented: about 7.3% of the library has one in this group of screens.
uPA generation = qHTS for Inhibitors of Cell Surface uPA Generation; cell surface uPA generation assay, qHTS; 330,000 compounds, 0.31% hits; AID 540303, 2011; Potency, µM (doses to about 38.3 µM), for inactives: at the highest dose activity change, negative = inhibition, most hits filed as inhibitors; active means well fitted inhibition curve with a large enough effect; inconclusive means small, poorly fitted or top-dose-only effect; inactive means no such curve, though single readings can be large or run the other way; tested in mouse RAW 264.7 cells; further: on the % scale 0 is the no-effect control and ±100 the full control effect; nearly all actives have a fitted effect of over 55% in size
FLuc counter = qHTS profiling assay for firefly luciferase inhibitor/activator using purifed enzyme and Km concentrations of substrates (counterscreen for miR-21 project); Luciferin 4-monooxygenase (Photinus pyralis), P08659; purified FLuc, Km substrates, luminescence inhibition; Potency, µM (top dose mostly 57.5 µM), for inactives: top-dose activity change, negative = inhibition, actives largely listed as inhibitors; 360,000 compounds, 6.9% hits; AID 588342, 2011;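 further: plate controls were vehicle for no effect and reference inhibitor for full effect; nearly all actives have a fitted effect of over 55% in size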
Target sequence (P08659 whole entry, looked up): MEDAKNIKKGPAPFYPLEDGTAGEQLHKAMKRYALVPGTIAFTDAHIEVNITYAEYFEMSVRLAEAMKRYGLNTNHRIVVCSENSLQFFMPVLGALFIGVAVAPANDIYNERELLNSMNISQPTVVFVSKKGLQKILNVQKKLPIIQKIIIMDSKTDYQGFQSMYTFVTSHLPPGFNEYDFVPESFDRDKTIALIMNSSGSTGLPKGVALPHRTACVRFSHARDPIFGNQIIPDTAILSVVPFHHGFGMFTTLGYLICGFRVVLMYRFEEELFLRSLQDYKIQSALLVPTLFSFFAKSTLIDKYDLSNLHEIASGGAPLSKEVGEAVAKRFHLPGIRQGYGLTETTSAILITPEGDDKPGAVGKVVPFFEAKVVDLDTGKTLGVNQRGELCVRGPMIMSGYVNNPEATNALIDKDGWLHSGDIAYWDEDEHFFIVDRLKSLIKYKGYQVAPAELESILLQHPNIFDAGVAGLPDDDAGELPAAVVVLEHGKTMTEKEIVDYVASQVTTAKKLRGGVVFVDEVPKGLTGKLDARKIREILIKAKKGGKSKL
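Biochemical qHTS of compounds, final roughly 60 µM downward over six points, against 10 nM purified firefly luciferase using Km concentrations of substrates (10 uM D-luciferin, 10 uM ATP) in Tris acetate pH 7.5 buffer; luminescence output.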
NPC1 prom act = qHTS Assay for NPC1 Promoter Activators; Huh7 NPC1 promoter luciferase reporter, 24 h; Potency, µM (series often up to 9.22 µM), for the others: top-dose activation, hits mostly activators; 320,000 compounds, 2.4% hits; AID 485313, 2010; further: % of control where 0% means no effect; nearly all actives have a fitted effect of over 60% in size
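Luciferase expression driven by the NPC1 promoter was measured in stably transfected Huh7 cells after a 24 h compound incubation, using a luciferase reagent and a luminescence read.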
SMN2 splice up = qHTS Assay for Enhancers of SMN2 Splice Variant Expression | HEK293 SMN2-luciferase splicing reporter, luminescence, 30-36 h | 210,000 compounds, 2.8% hits | Potency, µM (top dose mostly 46.1 µM), for the others: at the top dose activity change, positive = activation, hits mostly activators; further: % of control where 0% means no effect; nearly all actives have a fitted effect of over 55% in size
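qHTS luciferase splicing reporter: luminescence rises when SMN2 exon 7 is included in transfected HEK293 cells. Compound exposure lasted 30-36 h at 37C, with 4.5 mM final sodium butyrate as control, followed by a ONE-Glo read.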
Rab9 prom act = qHTS Assay for Rab9 Promoter Activators; Huh7 Rab9 promoter-luciferase reporter, luminescence, 24 h; Potency, µM (top dose mostly 9.22 µM), for the others: at the highest dose activation, negative = inhibition, usual class: activators; 320,000 compounds, 2.8% hits; further: % of control where 0% means no effect; nearly all actives have a fitted effect of over 60% in size
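Measured in stably transfected Huh7 cells bearing a Rab9 promoter–luciferase construct: 24 h compound treatment at 37 °C, followed by luminescence detection.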
ELG1 genotox = qHTS screen for small molecules that induce genotoxicity in human embryonic kidney (HEK293T) cells expressing luciferase-tagged ELG1; Potency, µM (highest dose often 46 µM), without a hit: at the top dose activity change, positive = activation, most hits filed as activators; 330,000 compounds, 1.3% hits; HEK293T ELG1-luciferase reporter, luminescence, 16 h; AID 504466, 2011; further: % of control where 0% means no effect; nearly all actives have a fitted effect of over 60% in size
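Genotoxicity was scored as increased ELG1-luciferase reporter signal, measured by ONE-Glo luminescence (30 min, room temperature). Compound or vehicle exposure of the HEK293T reporter cells lasted 16 hr at 37°C.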
* hit, by the source's call; ? = inconclusive; . = no result given; [ ] = remark or other dose. Unless noted, the call rests on the fitted dose curve; in most records, active means well fitted curve in the direction sought with a large enough effect; inconclusive means small, poorly fitted or top-dose-only effect, or another doubt; inactive means no such curve, though single readings can be large; an effect the other way counts as inactive or inconclusive. Potency means the concentration at half of the fitted maximal effect.

SMILES	uPA generation	FLuc counter	NPC1 prom act	SMN2 splice up	Rab9 prom act	ELG1 genotox
Cc1ccc(NC(=O)c2cc3ccccc3oc2=N)cc1	-14%	0.19µM*	0.45µM*	.	0.71µM*	?
O=C(N/N=C/c1cccnc1)c1cccc(NC(=O)c2ccc(Cl)cc2)c1	6%	0%	1%	.	-2%	3%
O=C(Nc1nc(-c2ccc(F)c(F)c2)cs1)C1=COCCO1	1%	?	20%	.	?	4%
Nc1ccc2oc3ccc(N)cc3c(=O)c2c1	?	24µM*	2.5µM*	?	4µM*	?
COC(=O)CN1C(C(=O)c2ccccc2)=C(OC(=O)c2ccccc2)c2ccccc2S1(=O)=O	.	-4%	.	-5%	.	.
COc1ccc(C(=O)/C=C/Nc2ccccn2)c(OC)c1	-6%	3.4µM*	0.56µM*	.	0.89µM*	1.8µM*
COc1ccc(/C=N/n2cnnc2SCc2ccc(OC)cc2)cc1	1%	13µM*	4%	-5%	-2%	1%
O=C(OCC1CC(c2ccccc2)=NO1)c1ccc(Br)cc1 (centres undefined)	5%	6%	0%	?	2%	0%
COCCn1c(SCc2nc3ccccc3s2)nc2ccccc21	2%	12µM*	?	10%	3.5µM*	?
Cc1ccn2cc(-c3cccc(NC(=O)C(C)C)c3)nc2c1	?	6µM*	25%	14µM*	?	?
CC(=O)NCCOc1ccc2oc3ccccc3c2c1	-3%	17µM*	.	5%	.	.
COCCNC(=O)c1ccc2c(=O)n(CCOC)c(SCC(=O)c3c[nH]c4ccccc34)nc2c1	.	-6%	.	.	.	.
c1ccc2nc3c(nc2c1)[nH]c1ccccc13	-3%	3.8µM*	3.2µM*	11µM*	0.89µM*	9.2µM*
CC(C)CCNC(=O)c1cc(Sc2ccc(F)cc2F)nc2ccccc12	.	1%	.	.	.	.
CN(CCc1ccccn1)C(=O)CCC1CCCN(C(=O)c2c3c(nn2C)CCCC3)C1 (centres undefined)	-3%	-1%	-7%	.	-9%	-4%
Cc1cc(C(=O)NCc2cccs2)no1	.	3%	0%	-2%	2%	6%
CCOc1ccc(-c2cc(CCCC(=O)NCCCOC)no2)cc1	.	12µM*	-2%	17%	8%	0%
CCNc1nc(-c2cc(C)n(Cc3ccco3)c2C)cs1	3%	?	1%	27%	3%	-6%
Cc1c(Cl)cccc1NC(=O)Cn1nc(C)c2sc3ccccc3c2c1=O	.	1%	.	.	.	.
COc1ccc(-c2nc(SC)n(C(=O)c3ccco3)n2)cc1	-1%	?	4%	?	24%	?
COc1ccc(NC(=O)C(=O)NCCc2csc3nc(-c4ccccc4C)nn23)cc1	.	5%	.	.	.	.
NNC(=O)COc1cccc2cccnc12	7%	-5%	-2%	2%	1%	-2%
O=C(Cn1c(=O)n(-c2ccccc2)c(=O)c2ccc(C(=O)NCc3ccc4c(c3)OCO4)cc21)Nc1ccc(F)c(Cl)c1	.	-3%	.	-4%	.	.
COc1ccc([C@@H](C)NC(=O)c2ccc3oc(C(C)C)nc3c2)cc1	2%	17µM*	?	.	?	3%[9.26 µM]
O=C(OCC1CC(c2ccccc2)=NO1)c1ccco1 (centres undefined)	-5%	7.6µM*	-1%	.	1%	2%
SMILES	uPA generation	FLuc counter	NPC1 prom act	SMN2 splice up	Rab9 prom act	ELG1 genotox
CC(=O)c1ccc(N2C(=O)N(Cc3ccccc3C#N)c3ccccc3S2(=O)=O)cc1	.	2%	.	.	.	.
Clc1ccc(SCc2cc(-c3ccc(Cl)cc3)on2)cc1	-2%	-16%	1%	-7%	-6%	2%
COc1cccc2cc(C(C)=O)oc12	0%	-11%	-1%	-1%	0%	2%
COc1ccc(Cc2nc3c4cnn(-c5ccccc5Br)c4ncn3n2)cc1	.	-4%	.	6%	.	.
CC(=O)/C(N=Nc1ccc2c(c1)OCO2)=C(\C)O	4%	21µM*	2.8µM*	14µM*	3.5µM*	?
O=C(Nc1cccc(C(=O)Nc2ccc(Br)cc2)c1)c1ccccc1	-22%	?	?	.	?	?
Cc1ccc(C(=O)Nc2cccc(C(=O)N/N=C/c3ccc(O)cc3)c2)cc1	-9%	0.67µM*	1.4µM*	.	2µM*	12%
Cc1ccc2sc(-c3ccc(NC(=O)CCN4C(=O)c5ccccc5C4=O)cc3)nc2c1	.	11µM*	0.5µM*	0.4µM*	0.28µM*	4.6µM*
O=C(Nc1ccc(Cl)cc1)C1CCC(CNS(=O)(=O)c2ccc(Br)s2)CC1 (centres undefined)	.	7%	.	-26%	.	.
CCC(C(=O)NC1CC(C)(C)NC(C)(C)C1)c1ccccc1 (centres undefined)	9%	-1%	-2%	.	-2%	1%
COc1ccc(/C=N/Nc2nncc3ccccc23)c(OC)c1	-8%	9.5µM*	?	13µM*	?	?
CCn1c(C)cc(C(=O)COC(=O)c2ccccc2[N+](=O)[O-])c1C	-10%	.	.	.	.	-6%
COCCNC(=O)COCc1cc(-c2ccc3c(c2)OCO3)on1	-1%	?	-4%	.	-1%	5%
O=C(N/N=C/C1CC2CCC1C2)c1ccc2c(c1)OCO2 (centres undefined)	-1%	13µM*	-5%	-3%	3%	1%
CCc1ccc(-n2nc(CO)c(C(=O)NC)n2)cc1	.	15µM*	.	?	.	.
O=C(Nc1nccs1)c1ccc(COc2ccccc2)o1	-2%	?	2.5µM*	.	4.5µM*	?
Cc1cc(NC(=O)CSc2ccccn2)cc(NC(=O)CSc2ccccn2)c1	1%	4%	0%	.	5%	-7%
CC(=O)c1ccc(OCc2cc(C(=O)NC(C)CCn3cccn3)no2)cc1 (centres undefined)	-24%	15µM*	2.8µM*	.	4µM*	18µM*
O=C1S/C(=C\c2ccc(N3CCOCC3)o2)C(=O)N1c1ccccc1	-3%	?	?	18%	?	?
O=C(O)c1ccc(CSc2nnc(COc3ccc(Cl)cc3Cl)o2)cc1	-16%	19µM*	17%	4%	21%	?
CCc1ccc(C(=O)Nc2cccc(-c3nc4cc(C(C)C)ccc4o3)c2)cc1	.	2.7µM*	.	-5%	.	.
CC(=O)Oc1ccc(C(=O)Nc2cc(C)on2)cc1	-13%	15µM*	?	.	?	?
CN(C)c1ccc(/C=C2/SC(=O)N(CCN=C3NS(=O)(=O)c4ccccc43)C2=O)cc1	-7%	-13%	?	.	?	12%
Cc1c2ccccc2nc2ccccc12	-5%	.	.	.	.	.
O=C(Nc1cccc(C(F)(F)F)c1)Nc1cccs1	.	12µM*	.	5%	.	.
Cc1nc2ccn(Cc3ccco3)c(=O)c2cc1C(=O)NCc1ccccc1	.	2%	.	.	.	.
